Among all 310,000 compounds or so, about 17,000 (5.5%) were called active. Inconclusive results (about 11%) are left out. The entries come from a sample that favours actives as a whole. Unmarked numbers belong to inactive results. Calls come from the whole dose curve; as a rule, active = well fitted inhibition curve with a large enough effect; inconclusive = small, poorly fitted or top-dose-only effect, or effect the other way; inactive = no such curve, though single readings can be large or run the other way.
These compounds were tested against Nuclear receptor ROR-gamma (Mus musculus) (UniProt P51450) (assay: qHTS for inhibitors of ROR gamma transcriptional activity). Details: Drosophila S2 Gal4-RORgamma UAS-luciferase reporter, 20 h; series mostly up to 53.6 µM; activity change, negative = inhibition: at the top concentration.
Method in brief: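 Read-out: Photinus luciferase luminescence; inhibitors lower reporter signal. Insect Schneider cells with Gal4-ROR gamma fusion under metallothionein promoter, UAS reporter; 700 uM final copper sulfate induction, 20 hr, ambient temperature.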
% is set by controls: 0 for no effect and ±100 for the full control effect; potency is the fitted concentration of half-maximal effect.
Note: nearly all actives have a fitted effect of over 60% in size.

Sequence of Nuclear receptor ROR-gamma (Mus musculus) (P51450 whole entry, looked up, the tested form may be a part): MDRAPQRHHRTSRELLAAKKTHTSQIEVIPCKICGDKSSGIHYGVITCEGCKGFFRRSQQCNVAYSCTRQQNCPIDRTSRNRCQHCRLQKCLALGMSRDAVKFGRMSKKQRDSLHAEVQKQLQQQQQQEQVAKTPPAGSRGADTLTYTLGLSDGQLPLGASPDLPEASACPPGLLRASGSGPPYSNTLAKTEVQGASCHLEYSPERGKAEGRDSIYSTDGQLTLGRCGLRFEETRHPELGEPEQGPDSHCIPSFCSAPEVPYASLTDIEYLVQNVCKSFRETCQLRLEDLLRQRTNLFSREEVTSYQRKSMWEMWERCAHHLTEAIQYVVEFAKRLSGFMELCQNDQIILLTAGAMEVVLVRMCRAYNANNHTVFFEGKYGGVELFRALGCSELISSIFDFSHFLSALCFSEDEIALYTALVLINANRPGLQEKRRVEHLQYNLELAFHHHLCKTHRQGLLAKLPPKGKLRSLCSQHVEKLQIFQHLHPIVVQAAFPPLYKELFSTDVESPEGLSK

| SMILES | activity change, negative = inhibition | Potency |
| --- | --- | --- |
| COc1ccc2[nH]c(=O)c(C3c4cc(OC)c(OC)cc4CCN3C(=O)c3ccco3)cc2c1 (centres undefined) | -0.908% |  |
| Fc1cc(F)c2nc(Nc3nc4c(F)cccc4s3)sc2c1 |  | 3.98 µM (active) |
| COc1ccc(-c2nc3c(s2)CCc2onc(-c4ccc(OC)cc4)c2-3)cc1 | 10.8% |  |
| O=C(NC1CCN(S(=O)(=O)c2ccc(F)cc2)CC1)c1ccccc1 | -28.7% |  |
| COc1ccc(N(CC(=O)NCc2ccc(F)cc2)C(=O)CCC(=O)Nc2nccs2)cc1 | -29.3% |  |
| CN(C(=O)C1CCN(c2ncnc3c2nc2n3CCCCC2)CC1)C1CCCCC1 | 27.8% |  |
| COc1ccc(-c2n[nH]c(C)c2-c2ccc(OC)c(OC)c2)c(O)c1 |  | 10 µM (active) |
| Cc1ccc(OCC(=O)Nc2ccc(C(=O)O)cc2NC(=O)COc2ccc(C)c(C)c2)cc1C | 35% |  |
| CC1CC(=O)N(CC(=O)Nc2cccc(Cl)c2)c2ccccc2S1(=O)=O (centres undefined) | -19.7% |  |
| O=C(NC12CC3CC(CC(C3)C1)C2)N1CCCC(CO)C1 (centres undefined) | -6.71% |  |
| COc1ccc(-c2c(-c3ccc(OC)cc3O)nc(C)nc2C(F)(F)F)cc1 | -5.38% |  |
| CCc1c(C)nc(SCC(=O)NC2CCCC2)[nH]c1=O | -5.4% |  |
| NC(=O)c1oc2ccccc2c1NC(=O)Cc1ccccc1 | -17.9% [at 1.91 µM] |  |
| CC1CCN(C(=O)Cn2nnnc2CN2CCOCC2)CC1 | -26.6% |  |
| CC(=O)N(Cc1cc(=O)[nH]c2ccccc12)c1ccc(C)cc1C | -16.6% |  |
| S=C(NCc1cccnc1)Nc1ccc(Cl)cc1Cl | 0.343% |  |
| Cc1cccc(/C(N)=N/OC(=O)c2ccccc2Cl)c1 |  | 0.251 µM (active) |
| COc1ccc(OC)c(NC(=S)N2CCc3ccccc3C2)c1 |  | 17.8 µM (active) |
| CC(=O)Nc1cccc(/C(C)=N/NC(=O)c2ccccc2Cl)c1 | 32.2% |  |
| O=C(Nc1sc2c(c1C(=O)O)CCC2)c1ccccc1F | 19.6% |  |
| CCOC(=O)CNC(=O)CSc1nnc(COc2ccc(Cl)cc2)n1CC |  | 7.94 µM (active) |
| COc1ccc(NC(=O)CSCc2ccc([N+](=O)[O-])cc2)cc1OC | 0.586% |  |
| CCNC(=O)N1CCCC(C(=O)c2ccc(-c3ccccc3)cc2)C1 (centres undefined) | 41.7% |  |
| CC1CCCCN1CCCNc1ccc(C(CC(N)=O)NC(=O)c2ccccc2)cc1[N+](=O)[O-] (centres undefined) | -13.3% |  |
| Cc1cc(C)cc(NC(=O)NCc2ccccn2)c1 | 11.9% |  |
| O=C(/C=C/c1ccco1)NC(=S)N1CCCCC1 |  | 3.98 µM (active) |
| C=CCn1c(SCc2ccccc2)nc2c1c(=O)[nH]c(=O)n2C | -5.57% |  |

| SMILES | activity change, negative = inhibition | Potency |
| --- | --- | --- |
| CC(=O)c1ccc(S(=O)(=O)N(C)CCCC(=O)N(C)Cc2ccccc2F)cc1 | 28.3% |  |
| CCN(CC(=O)NC(=O)NCc1ccccc1)Cc1nc2ccccc2c(=O)[nH]1 |  | 0.355 µM (active) |
| CC1CCC2CCCCC2N1C(=O)c1cc([N+](=O)[O-])cc([N+](=O)[O-])c1 (centres undefined) | -28% |  |
| CN1CCN(c2ccc(NC(=O)c3ccc4c(c3)[nH]c(=O)n4Cc3ccc(F)cc3)cc2)CC1 | 16.3% |  |
| COc1ccc(C(=O)Nc2ccccc2C(=O)N/N=C/c2ccc(O)c(OC)c2)cc1 |  | 0.199 µM (active) |
| O=C(O)c1ccc2c(c1)C(=O)N(NC(=O)c1ccc(O)cc1)C2=O |  | 11.2 µM (active) |
| O=C(Nc1ccc(Br)cc1)c1cc(S(=O)(=O)Nc2ccccn2)ccc1Cl | -0.848% |  |
| COc1ccc(-c2cc3n(n2)CCc2nc4ccccc4n2-3)cc1 | 23% |  |
| O=C(N/N=C/c1cc([N+](=O)[O-])ccc1O)/C(=C\c1cccs1)NC(=O)c1ccccc1 |  | 11.2 µM (active) |
| NC(=O)C1CC(=O)N(c2ccc(OCC(=O)NCc3ccccc3)cc2)C1 (centres undefined) | -32.6% |  |
| CC(Sc1nncn1C)C(=O)Nc1cc(C(F)(F)F)ccc1N1CCOCC1 (centres undefined) | 11.5% |  |
| Cc1ccc(/C=N/NC(=O)CSc2ccccn2)o1 | 15.4% |  |
| Cc1cc(=O)n2nc(N3CCC(C(=O)Nc4c(F)c(F)c(F)c(F)c4F)CC3)sc2n1 | 8.27% |  |
| CCc1ccccc1NC(=O)c1ccc2snnc2c1 | -1.7% |  |
| CCOc1ccc(S(=O)(=O)N2CCN=C2Cc2ccccc2)cc1C | -32.3% |  |
| CCOc1ccc2nc(Nc3nc4ccc(NC(C)=O)cc4s3)sc2c1 |  | 3.16 µM (active) |
| O=C(O)CC(c1ccccc1F)N1Cc2ccccc2C1=O (centres undefined) | 13.5% |  |
| NC(=O)c1ccc(NC(=O)COC(=O)C(Cc2ccccc2)NC(=O)c2ccccc2)cc1 (centres undefined) | -24.2% |  |
| CCCCNC(=O)C1(O)c2ccccc2NC(=O)N1c1ccc(Cl)cc1 (centres undefined) | 0.468% |  |
| CC1=C(C(=O)OCC2CCCCC2)C(c2ccc(F)cc2)NC(=O)N1 (centres undefined) | 44% |  |
| Cc1ccccc1NC(=O)c1cc(S(=O)(=O)Nc2cccc(C(=O)O)c2)ccc1Cl | 13.3% |  |
| CCn1nc(C)c(CNC(=O)C2CCC(=O)N(Cc3cccc(F)c3)C2)c1C (centres undefined) | 2.01% |  |
| COc1cc(OC)nc(S(C)(=O)=O)n1 | -9.47% |  |
| C/C(=N\NC(=O)NC1CCCCC1)c1ccc(OC(F)F)cc1OC(F)F | -26.9% |  |
| N#Cc1ccccc1NC(=O)COc1c(Br)cc(Br)c2cccnc12 |  | 12.6 µM (active) |
| C=CCn1c(CCc2ccc(OC(C)C)cc2)n[nH]c1=S | 1.5% |  |
| O=C(Cc1ccccc1F)NC1CCSc2ccccc21 (centres undefined) | -33.8% |  |

Source: PubChem BioAssay AID2551 (National Center for Advancing Translational Sciences (NCATS), 2010)
